# Compound activity from PubChem BioAssay.
# FLuc counter: inhibits or activates purified firefly luciferase, miR-21 counter-screen; Potency, µM (titrated, usually from 57.5 µM), without a hit: at the highest dose activity change, negative = inhibition, usual class: inhibitors; 360,000 compounds, 6.9% hits; AID 588342; purified FLuc, Km substrates, luminescence inhibition;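 note: plate controls were vehicle for no effect and reference inhibitor for full effect; nearly all actives have a fitted effect of over 55% in size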
# Target sequence (P08659 whole entry, looked up): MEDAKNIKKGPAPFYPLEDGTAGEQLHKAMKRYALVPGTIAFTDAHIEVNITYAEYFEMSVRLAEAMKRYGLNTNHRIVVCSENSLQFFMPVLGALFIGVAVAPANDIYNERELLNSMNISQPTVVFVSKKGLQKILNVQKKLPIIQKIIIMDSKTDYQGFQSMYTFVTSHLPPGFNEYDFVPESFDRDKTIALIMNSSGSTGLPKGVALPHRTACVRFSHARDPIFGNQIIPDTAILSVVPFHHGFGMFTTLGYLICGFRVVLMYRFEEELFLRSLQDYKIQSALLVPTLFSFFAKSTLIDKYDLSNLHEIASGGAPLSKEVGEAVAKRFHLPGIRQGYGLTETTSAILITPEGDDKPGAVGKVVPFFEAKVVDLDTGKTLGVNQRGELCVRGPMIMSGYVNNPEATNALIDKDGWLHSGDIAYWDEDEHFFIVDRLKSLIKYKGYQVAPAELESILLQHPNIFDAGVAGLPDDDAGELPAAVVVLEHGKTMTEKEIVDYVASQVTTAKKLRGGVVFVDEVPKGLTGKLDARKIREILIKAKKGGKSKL
#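 Purified P. pyralis luciferase, 10 nM final, with Km-level 10 uM D-luciferin and 10 uM ATP in 50 mM Tris acetate pH 7.5, 10 mM Mg acetate, 0.01% Tween-20, 0.05% BSA; 6-point qHTS titration about 60 µM downward; luminescence read.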
# NPC1 prom act: activates the NPC1 promoter. Huh7 NPC1 promoter luciferase reporter, 24 h. Potency, µM (doses to about 9.22 µM), without a hit: at the highest dose activation, hits mostly activators. 320,000 compounds, 2.4% hits. AID 485313; note: % of control where 0% means no effect; nearly all actives have a fitted effect of over 60% in size
#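 Quantitative HTS used a cell-based reporter: Huh7 cells stably bearing the NPC1 promoter upstream of luciferase were treated with compounds for 24 h, and promoter activation was read as luminescence.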
# SMN2 splice up: enhancers of SMN2 splice variant expression | HEK293 SMN2-luciferase splicing reporter, luminescence, 30-36 h | Potency, µM (series often up to 46.1 µM), for inactives: at the top dose activity change, positive = activation, usual class: activators | 210,000 compounds, 2.8% hits | AID 1458; note: % of control where 0% means no effect; nearly all actives have a fitted effect of over 55% in size
#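 qHTS luciferase splicing reporter: luminescence rises when SMN2 exon 7 is included in transfected HEK293 cells. Compound exposure lasted 30-36 h at 37C, with 4.5 mM final sodium butyrate as control, followed by a ONE-Glo read.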
# Rab9 promoter act: Rab9 promoter activation. 320,000 compounds, 2.8% hits. Potency, µM (series often up to 9.22 µM), for inactives: at the highest dose activation, negative = inhibition, most hits filed as activators. Huh7 Rab9 promoter-luciferase reporter, luminescence, 24 h; note: % of control where 0% means no effect; nearly all actives have a fitted effect of over 60% in size
#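 Rab9 promoter-driven luciferase in stably transfected Huh7 cells; 1500 cells/well rested 2 h, exposed to compound in DMSO for 24 h at 37 °C, 5% CO2. Luminescence read 10 min after adding luciferase reagent at ambient temperature.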
# ELG1 genotox: inducers of genotoxicity in HEK293T ELG1-luciferase cells; Potency, µM (top dose mostly 46 µM), for inactives: at the top dose activity change, positive = activation, actives largely listed as activators; 330,000 compounds, 1.3% hits; HEK293T ELG1-luciferase reporter, luminescence, 16 h; note: % of control where 0% means no effect; nearly all actives have a fitted effect of over 60% in size
#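 After overnight (16 hr) compound treatment at 37 °C, ELG1-luciferase HEK293T cells were lysed with ONE-Glo; luminescence quantified 30 min later at room temperature.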
# KinaseGlo FLuc: counter-screen: inhibitors of Kinase-Glo firefly luciferase; Q27757; 200,000 compounds, 0.28% hits; Kinase-Glo luciferase, ATP luminescence, 8 min; Potency, µM (highest dose often 38.3 µM), inactives show at the top dose activity change, negative = inhibition, actives largely listed as inhibitors; note: % is set by controls: 0 for no effect and ±100 for the full control effect; nearly all actives have a fitted effect of over 60% in size
#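 Luminescence was the read-out, taken after 8-minute incubation at ambient temperature. Luciferase turned over luciferin with 10 uM ATP in imidazole pH 7.2 buffer containing KCl, MgCl2, Tween 20 and BSA.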
# * = called active by the depositor; ? = inconclusive; . = not tested or not shown; [ ] = remark or other dose. Only some compounds are listed: those with a hit (about 7.4% of all), similar ones and a draw of the others. Calls come from the whole dose curve; as a rule, active = well fitted curve in the direction sought with a large enough effect; inconclusive = small, poorly fitted or top-dose-only effect, or another doubt; inactive = no such curve, though single readings can be large; an effect the other way counts as inactive or inconclusive. Potency is the fitted concentration of half-maximal effect.
SMILES,FLuc counter,NPC1 prom act,SMN2 splice up,Rab9 promoter act,ELG1 genotox,KinaseGlo FLuc
COCCNC(=S)N/N=C(\C)c1ccccc1O,17µM*,25%,29%,0%,5%,3%
O=C(NNC(=O)c1ccncc1)NC1CCCCC1,1%,1%,.,-3%,0%,0%
CCC(=O)Oc1cc(C(C)(C)C)cc2cc(-c3nc(-c4ccc(OC)cc4OC)no3)c(=O)oc12,-2%,.,.,.,.,.
COC(=O)CCC(=O)COc1ccccc1C#N,-12%,-1%,-3%,6%,?,5%
COc1ccccc1C(=O)Nc1nnc(C)s1,17µM*,?,18%,?,13µM*,-6%
O=C(NNC(=S)NC1CCCCC1)c1sc2ccccc2c1Cl,?,5%,-18%,-5%,-3%,2%
CCOc1ccc(-c2cc(CCCC(=O)NCCc3ccc(OC)c(OC)c3)no2)cc1,11µM*,.,-62%,.,.,.
CC(=O)N1CCc2cc(Br)cc(S(=O)(=O)CCC(=O)N3CCN(c4ccccc4)CC3)c21,0%,.,-4%,.,.,.
Cc1ccc(C(=O)Nc2nc(=O)n(C(=O)c3ccccc3Cl)s2)cc1,5.4µM*,?,?,3.2µM*,?,-1%
Cc1cccc(C(=O)N/N=C/c2ccc(OCC(=O)N3CCCCC3)cc2)c1,15µM*,1%,-5%,5%,0%,-1%
CCCCOc1ccc(/C=C2/Sc3ccccc3C2=O)cc1,3.4µM*,3%,16µM*,28%,8%,-17%
CCOC(=O)c1nn(-c2ccc(F)cc2)cc1O,?,?,-17%,?,?,8%
O=C(O)COc1ccc2c(-c3ccccc3)cc(=O)oc2c1,19µM*,10%,?,16%,10%,-1%
O=C(O)CCc1nc(-c2ccccc2-n2cccc2)no1,.,.,-23%[9.22 µM],.,.,-6%[7.66 µM]
Cc1cc(C)cc(NC(=S)NN)c1,-2%,-9%,-5%,-7%,-3%,2%
CCc1ccc(CN(C)CC(=O)Nc2ccc(S(=O)(=O)N3CCOCC3)cc2)cc1,-1%,0%,.,-11%,-4%,.
Cc1c(NC(=O)c2cc(-n3cnnc3)ccc2Cl)cccc1-c1nc2ccccc2s1,0.6µM*,?,5.6µM*,3.5µM*,10%,-22%
COc1ccc(-n2cnnc2SCC(=O)NCc2cccs2)cc1,-2%,1%,17%,-5%,4%,-1%
CC(OC(=O)c1nn(C)c(=O)c2ccccc12)C(=O)Nc1ccc(S(N)(=O)=O)cc1 (stereo not given),4%,-3%,.,-6%,-5%,.
CCS(=O)(=O)NCCc1csc2nc(-c3ccc(OC)cc3)nn12,-17%,.,.,.,.,.
COc1ccccc1/C=C/C(=O)Nc1cccnc1Cl,27µM*,?,.,29%,18%,.
COc1ccccc1C(=O)NNC(=O)c1ccc(NC(=O)CC(C)C)cc1,-12%,1%,.,9%,2%,.
CCN(CC)S(=O)(=O)c1ccc(C)c(N=C=S)c1,-2%,-1%,14%,13%,-2%,7%
Cc1cccc(-c2cc(C(=O)Nc3ccncc3)c3ccccc3n2)c1,24µM*,13%,.,2%,-7%,.
Oc1[nH]c2ccc(Br)cc2c1N=Nc1ccc(F)cc1,2%,6%,.,-1%,3%,.
SMILES,FLuc counter,NPC1 prom act,SMN2 splice up,Rab9 promoter act,ELG1 genotox,KinaseGlo FLuc
O=C(O)c1ccc(N/N=C/c2cccc3nccnc23)cc1,6.7µM*,?,.,?,8%,.
COc1ccc(/C=C2\CC/C(=C\c3ccc(OC)c(OC)c3)C2=O)cc1OC,1.2µM*,1%,4%,-6%,12%,-1%
COc1ccccc1NC(=O)C1CCN(C(=O)C2CC(=O)N(c3ccc(C)cc3)C2)CC1 (stereo not given),0%,0%,.,-1%,-2%,.
Cc1csc2nc(-c3cccc(NC(=O)c4c(F)cccc4F)c3)cn12,21µM*,.,.,.,.,.
CN(C)S(=O)(=O)c1ccc(C(=O)Nc2ccc3ncccc3c2)cc1,15µM*,22%,.,22%,?,.
O=C(Nc1ccc(N2CCOCC2)c(Cl)c1)c1ccc2c(c1)OCCO2,?,0%,.,6%,-1%,-1%
